Measurements as given in the supplement of paper PMC3334620.
Over roughly 33,000 sequences, “E-score (-0.5 to 0.5)” has its median near -0.04; the highest 2% begin near 0.36. The sample holds the highest values, similar sequences and a random draw of the others, so the mix is not that of the screen.

The sequences below were run against T1, Hmlalpha2 (UniProt P0CY09) (assay: PBM E-score (8-mer binding enrichment) (E-score (-0.5 to 0.5)); higher = stronger / more preferred TF binding). Conditions: protein concentration: 200 nM; construct: GST-full length.
T1 sequence: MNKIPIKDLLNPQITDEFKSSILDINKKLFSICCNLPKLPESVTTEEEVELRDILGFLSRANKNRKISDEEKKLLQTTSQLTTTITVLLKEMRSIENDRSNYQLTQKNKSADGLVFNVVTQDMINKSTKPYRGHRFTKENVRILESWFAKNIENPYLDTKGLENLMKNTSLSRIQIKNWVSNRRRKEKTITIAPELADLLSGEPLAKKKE
Procedure: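 Universal 'all 10-mer' protein binding microarrays (Agilent AMADID 015681) probed with GST-tagged S. cerevisiae TFs (full-length or DBD) made by in vitro transcription/translation (PURExpress), about 100-200 nM. Bound TF was detected with fluorescent anti-GST. Each ungapped 8-mer (which stands for itself and its reverse complement) is scored by the PBM enrichment score (E-score), a modified Wilcoxon-Mann-Whitney statistic from -0.5 to +0.5, computed with the Universal PBM Analysis Suite. Scale: above 0.35 generally sequence-specific binding.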

In order of rising “PBM E-score” value:
1. CCCTTAGA  -0.353
2. GGGGGGCA  -0.328
3. AGCCACCC  -0.289
4. AGGAGAGG  -0.277
5. AGATGCCA  -0.254
6. TGGTCCAA  -0.192
7. AAGAGGCA  -0.184
8. CCGGGCAG  -0.165
9. GCTCAACC  -0.147
10. AGCATTGA  -0.135
11. CTAGCAAG  -0.133
12. ATCGCTCG  -0.128
13. TCAGGAGA  -0.123
14. CACCTTCC  -0.11
15. ACCACCGT  -0.0982
16. AGTGCCAG  -0.0844
17. ACTGCCCA  -0.0607
18. CACAAAGG  -0.0549
19. GAAGTCGA  -0.0459
20. GTTTGGCA  -0.0431
21. TACCCACA  -0.015
22. CCATCACA  0.00393
23. CCGGACAA  0.0112
24. ATACCTGA  0.0295
25. CTACATTC  0.0322
26. CCTGTGAA  0.0484
27. AAGTAAAG  0.0486
28. CCTGTGTC  0.0583
29. GCTGTGAA  0.0585
30. ATTGTAAG  0.0623
31. GGGTAAAC  0.0624
32. GATGCATC  0.0847
33. AGTATGCG  0.0952
34. CACAGAGA  0.0962
35. ATAGCGAC  0.106
36. ACAGAAAT  0.107
37. AGTGTATA  0.114
38. ACTGTGTG  0.128
39. CTTTAAAC  0.153
40. GCTGTATA  0.153
41. AGGTAAAA  0.16
42. GTACAGAC  0.17
43. AGACATGC  0.171
44. ACTGTGTC  0.174
45. GGGTAAAA  0.185
46. ACCAACAA  0.198
47. AGACATGG  0.21
48. GTTTAAAA  0.215
49. ATTGTAAC  0.221
50. GAGTAAAA  0.237
51. AGGTAAAT  0.24
52. CTGTAAAG  0.244
53. AGGTAAAC  0.26
54. TGGTAAAA  0.266
55. AGACATGA  0.275
56. AAGTAAAC  0.283
57. ATACATCG  0.299
58. TAGTAAAA  0.306
59. ATACATCC  0.308
60. CTGTAAAC  0.31
61. CGACATGC  0.311
62. CCTGTAAA  0.328
63. ATACATCA  0.334
64. AAGTAAAT  0.341
65. GGTGTAAA  0.351
66. AGTGTAAT  0.357
67. CTGTAAAA  0.359
68. CTTGTAAC  0.36
69. ATTGTAAA  0.374
70. AGTGTAAA  0.38
71. TTGTAAAA  0.392
72. GTTTAAAC  0.41
73. ATACATGC  0.427
74. CTACATGC  0.429
75. CCTGTGTA  0.43
76. GCTGTGTA  0.437
77. ACTGTGTA  0.443
78. ATACATGG  0.451
79. CTTGTAAA  0.452
80. ATACATGA  0.465
81. GTGTAAAA  0.467
82. ATGTAAAG  0.473
83. GTGTAAAC  0.474
84. ATGTAAAA  0.474
85. ATGTAAAT  0.477
86. ATGTAAAC  0.483
